Results reported in PubChem BioAssay AID504332 (National Center for Advancing Translational Sciences (NCATS), 2011).
Screen size: about 350,000 compounds; about 31,000 (8.9%) were called active. Another 15% or so got no clear call; they are omitted. Only a selection was taken, and actives are over-represented in it overall. Values without a mark were called inactive. Calls come from the whole dose curve; as a rule, active = well fitted inhibition curve with a large enough effect; inconclusive = small, poorly fitted or top-dose-only effect; inactive = no such curve, though single readings can be large or run the other way.

target: Histone-lysine N-methyltransferase EHMT2 (Homo sapiens) (UniProt Q96KQ7); assay: qHTS Assay for Inhibitors of Histone Lysine Methyltransferase G9a; conditions: G9a H3K9 monomethylation, AlphaScreen, 2 h; series mostly up to 59 µM; activity, negative = inhibition: at the top concentration; note: nearly all actives have a fitted effect of over 75% in size
Summary of the method: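 Enzyme 20 nM + cpd, 15 min RT; add b-H3K9 pep 500 nM / SAM 20 uM; 2 h RT; anti-H3K9me1 Ab 0.5 ug/mL + SA donor / anti-rabbit acceptor beads 20 ug/mL each, 10 min; AlphaScreen read.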
% is set by controls: 0 for no effect and ±100 for the full control effect; potency is the fitted concentration of half-maximal effect.

Sequence of Histone-lysine N-methyltransferase EHMT2 (Homo sapiens) (Q96KQ7 913-1193 limits assumed): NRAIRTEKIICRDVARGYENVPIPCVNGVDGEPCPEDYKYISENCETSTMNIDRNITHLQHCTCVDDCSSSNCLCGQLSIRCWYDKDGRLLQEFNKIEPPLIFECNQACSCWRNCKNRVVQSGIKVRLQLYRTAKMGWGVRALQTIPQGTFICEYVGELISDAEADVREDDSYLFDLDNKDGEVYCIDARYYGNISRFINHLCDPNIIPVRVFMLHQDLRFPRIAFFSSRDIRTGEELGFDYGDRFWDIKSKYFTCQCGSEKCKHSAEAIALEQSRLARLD

Compared with `Cc1cccc(NC(=O)c2cccc(S(=O)(=O)N3CCCC3)c2)n1`, `O=C(c1ccc(Cl)c([N+](=O)[O-])c1)N1CCN(c2ccccc2)CC1` is lower in “activity, negative = inhibition” value: -27.4% [at 102 µM] for the first, -43.7% [at 102 µM] for the second.

Going from `COC(=O)C1=C(C)N(C)C(=O)NC1c1ccc([N+](=O)[O-])o1` (configuration not stated) to `COc1ccccc1CCNC(=O)c1c(C)nn(CC(C)C)c1Cl`, the “activity, negative = inhibition” value rises from -2.67% [at 102 µM] to 46.5% [at 102 µM].

First: COc1cnc(-c2ccccn2)nc1Oc1ccc(C(C)(C)C)cc1
Second: COc1ccc(-c2nc3ccccc3n2CCC(C)C)cc1OC
The “activity, negative = inhibition” value of the first is higher: 16.9% [at 102 µM] for the first, -2.19% [at 102 µM] for the second.

First: CCOCCn1c(-c2ccccc2)nc2ccccc21
Second: CCOc1ccccc1/C=N/Nc1nc2ccccc2o1
The “activity, negative = inhibition” value of the first is higher: 17.2% [at 102 µM] for the first, 15.2% [at 102 µM] for the second.

Compared with `Cc1ccc(-c2nn(-c3ccccc3)cc2C(=O)NCCCN2CCCC2=O)cc1`, `O=C(NCCN1CCOCC1)/C(=C/c1ccc(F)cc1)NC(=O)c1ccccc1` is higher in “activity, negative = inhibition” value: -28.8% [at 102 µM] for the first, 8.68% [at 102 µM] for the second.

Compared with `COc1ccc(-n2cc(-c3ccccc3)c3c(=S)nc[nH]c32)cc1`, `CCc1ccc(Oc2coc3cc(O)ccc3c2=O)cc1` is lower in “activity, negative = inhibition” value: 20.3% [at 102 µM] for the first, 13.5% [at 102 µM] for the second.

Going from `CCn1cc(CN2CCC(n3nccc3NC(=O)CCCc3ccccc3)CC2)c(C)n1` to `COc1ccc(CN2CCC(n3nccc3NC(=O)CCCc3ccccc3)CC2)cc1C`, the “activity, negative = inhibition” value rises from 20.1% [at 102 µM] to 24.6% [at 102 µM].

Compared with `Cc1ccc(C(=O)N/C(=C\c2ccc(F)cc2)C(=O)NCCN2CCOCC2)cc1`, `Cc1cccn2c(=O)c3cc(C(=O)NC4CCCCC4)sc3nc12` is higher in “activity, negative = inhibition” value: -3.65% [at 102 µM] for the first, 3.36% [at 102 µM] for the second.

Going from `CCOc1cc(C)c(S(=O)(=O)NCc2ccccn2)cc1C` to `O=c1cnnc(Nc2ccccc2)[nH]1`, the “activity, negative = inhibition” value falls from 15.8% [at 102 µM] to 14.3% [at 102 µM].

With `COC(=O)C1=C(C(=O)OC)C(c2cc([N+](=O)[O-])ccc2O)c2sc(=O)[nH]c2S1` (configuration not stated) the Potency was 44.7 µM (active).
With `CC(=O)OCCN(CCCn1c(-c2ccncc2)nc2ccccc21)c1nc(-c2ccc(C)cc2)cs1` the Potency was 56.2 µM (active).
In the case of `COc1ccc(-c2cn(-c3ccc(OC)cc3)c(=S)[nH]2)cc1`, the Potency is reported as 1.41 µM (active).
For `COc1ccc(C2NC(=S)NC3=C2CCc2ccccc23)cc1OC` (configuration not stated), the Potency was 0.631 µM (active).
For `COc1cc(CN2CCC(n3nccc3NC(=O)CCCc3ccccc3)CC2)ccc1O`, the Potency was 70.8 µM (active).
For `CCN1CCN(CCNC(=O)c2ccc(/C=C3/Sc4ccccc4N(Cc4cccc(C)c4)C3=O)cc2)CC1`, the Potency was 44.7 µM (active).
`O=C(NCCN1CCOCC1)c1ccc(/C=C2\Sc3ccccc3N(Cc3ccc(F)cc3)C2=O)cc1` was tested, and the Potency was 28.2 µM (active).
With `Cc1c(C)c(C)c2[nH]c(=S)[nH]c2c1C` the Potency was 1.12 µM (active).
In the case of `CO/N=C/c1ccc(N2CCN(C(=O)c3cccc(Cl)c3)CC2)c([N+](=O)[O-])c1`, the Potency is reported as 14.1 µM (active).
For `Cc1ccccc1-n1nc(C)c2cc(C(=O)NC3CC3)sc21`, the Potency was 79.4 µM (active).
`S=c1[nH]nc(NCCc2ccccc2)s1` was tested, and the Potency was 0.316 µM (active).
In the case of `S=c1[nH]nc(Nc2ccccc2)s1`, the Potency is reported as 1.12 µM (active).

Compared with `Cc1ccccc1CNC(=O)CCc1cn(Cc2ccccc2C)c2ccccc12`, `Cc1ccccc1CN1C(=O)c2ccccc2Sc2ccc(C(=O)NCCCN3CCOCC3)cc21` is higher in “activity, negative = inhibition” value: -27.4% for the first, -26.2% for the second.

First: CCOc1ccc(S(=O)(=O)c2cn(Cc3ccccc3)c3ccc(OCC)cc3c2=O)cc1
Second: CCOc1ccc(N(CC)S(=O)(=O)N2CCCC(C(=O)NCc3ccc(Cl)cc3)C2)cc1 (configuration not stated)
The “activity, negative = inhibition” value of the first is higher: 4.03% for the first, 3.08% for the second.

Going from `CCC(Sc1nc2n[nH]c(C)c2c(=N)n1-c1ccccc1Cl)C(=O)N(CC)CC` (configuration not stated) to `COC(=O)c1ccccc1NC(=O)Cn1c(=O)cc(C)c2c(C)nn(-c3cccc(Cl)c3C)c21`, the “activity, negative = inhibition” value falls from 20.7% to 1.79%.

First: CCC(C(=O)Nc1cccc(Cl)c1C)n1nc(-c2ccc(C)cc2)ccc1=O (configuration not stated)
Second: CCc1nc2c(cnn2-c2ccc(C)cc2)c(=O)n1-c1ccc(C)cc1
The “activity, negative = inhibition” value of the first is lower: -3.11% for the first, 11.6% for the second.

Going from `Cn1nnc2c(N3CCN(c4ccccc4)CC3)ncnc21` to `CCN(CC)S(=O)(=O)c1ccc2c(c1)c(=O)c(C(=O)N1CCN(c3cccc(Cl)c3)CC1)cn2C`, the “activity, negative = inhibition” value rises from 1.37% to 2.37%.

First: O=C(Cc1ccc(Cl)cc1)NCC(c1cccs1)S(=O)(=O)c1ccc(Cl)cc1 (configuration not stated)
Second: Cc1nc2sc(C)c(C)n2c(=O)c1S(=O)(=O)NCCc1ccc(Cl)cc1
The “activity, negative = inhibition” value of the first is higher: 27.5% for the first, -7.89% for the second.

First: COc1ccc(N2C(=O)CNC2=S)cc1
Second: CCN(C(=O)c1sc2cc(OC)ccc2c1Cl)c1ccccc1
The “activity, negative = inhibition” value of the first is lower: -12.5% for the first, 52.3% for the second.

Compared with `COc1cccc(NC(=O)Cn2c(=O)cc(C)c3c(C)nn(-c4cccc(F)c4)c32)c1`, `Cc1cccc(NC(=O)c2cc3c(C)nn(-c4ccccc4)c3s2)c1` is lower in “activity, negative = inhibition” value: 6.73% for the first, -1.38% for the second.

Compared with `Fc1ccc(CN2CCc3nc(Nc4ccccc4)ncc3C2)cc1F`, `CC(C)(C)C(=O)c1cnc(Nc2ccccc2)s1` is higher in “activity, negative = inhibition” value: -40.7% for the first, -11.7% for the second.

Going from `CCOC(=O)c1cccc(NC(=O)c2cc(CN3CCCC3)on2)c1` to `CCCN(CCC)CCCNC(=O)Cn1cc2c(n1)-c1c(oc(C(=O)N3CCCC3)c1C)CC2`, the “activity, negative = inhibition” value falls from 2.39% to -27.7%.

Going from `COCC(C)NS(=O)(=O)c1ccc(N2CCCCS2(=O)=O)cc1` (configuration not stated) to `O=S(=O)(NCCc1ccccc1)c1ccccc1`, the “activity, negative = inhibition” value falls from 7.99% to -4.81%.

Going from `COc1cc(Cl)c(NC(=O)CC(C)S(=O)(=O)c2cc3c(cc2C)NC(=O)CO3)c(OC)c1` (configuration not stated) to `O=C(CSc1ncccn1)NCCc1ccccc1`, the “activity, negative = inhibition” value rises from -34% to 21.5%.

First: O=C(Nc1ccc(NC(=O)c2ccc3c(c2)OCO3)cc1)c1cccc(Cl)c1
Second: CCOC(=O)C1=C(c2ccccc2)NC(=S)NC1c1ccc(Cl)cc1 (configuration not stated)
The activity, negative = inhibition of the first is higher: 0.511% [at 12.7 µM] for the first, -11.4% [at 12.7 µM] for the second.

Compared with `COC(=O)C1=C(C)NC(=S)NC1c1ccc(OCC(=O)N2CC(C)OC(C)C2)c(OC)c1` (configuration not stated), `O=C1[C@H]2[C@@H](c3ccc(F)cc3)N3C(=O)N(c4ccc(C(F)(F)F)cc4)C(=O)[C@@]3(Cc3ccccc3)[C@H]2C(=O)N1C1CCCCC1` is higher in activity, negative = inhibition: -3.57% [at 12.7 µM] for the first, 1.06% [at 12.7 µM] for the second.

Going from `Cc1ccc(CC(=O)N(C)CC(=O)N(CC(C)C)c2c(N)n(CC(C)C)c(=O)[nH]c2=O)cc1C` to `Cc1cc(=O)[nH]c(=S)[nH]1`, the activity, negative = inhibition falls from 10.8% [at 2.33 µM] to -41.8% [at 2.33 µM].

Compound `CCN1CCN(CCNC(=O)c2ccc3c(c2)NC(=O)/C(=C\c2ccc(OC)c(OC)c2)S3)CC1` has an activity, negative = inhibition of 4.92% [at 0.0925 µM].

For `O=C(c1cccc(F)c1)N1CCN(c2ccc([N+](=O)[O-])c(N3CCCCC3)c2)CC1`, the activity, negative = inhibition was 21.2% [at 0.501 µM].
